mHTT-CaM PPI inh: mHTT-calmodulin interaction abrogation; P42858; AlphaScreen His-mHTT/GST-CaM binding, luminescence; inhibition, % at 15 µM; 190,000 compounds, 3.6% hits; AID 1671202;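 also: 0% = both proteins with DMSO and 100% = one protein alone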
Target sequence (P42858 whole entry, looked up, stated change not applied): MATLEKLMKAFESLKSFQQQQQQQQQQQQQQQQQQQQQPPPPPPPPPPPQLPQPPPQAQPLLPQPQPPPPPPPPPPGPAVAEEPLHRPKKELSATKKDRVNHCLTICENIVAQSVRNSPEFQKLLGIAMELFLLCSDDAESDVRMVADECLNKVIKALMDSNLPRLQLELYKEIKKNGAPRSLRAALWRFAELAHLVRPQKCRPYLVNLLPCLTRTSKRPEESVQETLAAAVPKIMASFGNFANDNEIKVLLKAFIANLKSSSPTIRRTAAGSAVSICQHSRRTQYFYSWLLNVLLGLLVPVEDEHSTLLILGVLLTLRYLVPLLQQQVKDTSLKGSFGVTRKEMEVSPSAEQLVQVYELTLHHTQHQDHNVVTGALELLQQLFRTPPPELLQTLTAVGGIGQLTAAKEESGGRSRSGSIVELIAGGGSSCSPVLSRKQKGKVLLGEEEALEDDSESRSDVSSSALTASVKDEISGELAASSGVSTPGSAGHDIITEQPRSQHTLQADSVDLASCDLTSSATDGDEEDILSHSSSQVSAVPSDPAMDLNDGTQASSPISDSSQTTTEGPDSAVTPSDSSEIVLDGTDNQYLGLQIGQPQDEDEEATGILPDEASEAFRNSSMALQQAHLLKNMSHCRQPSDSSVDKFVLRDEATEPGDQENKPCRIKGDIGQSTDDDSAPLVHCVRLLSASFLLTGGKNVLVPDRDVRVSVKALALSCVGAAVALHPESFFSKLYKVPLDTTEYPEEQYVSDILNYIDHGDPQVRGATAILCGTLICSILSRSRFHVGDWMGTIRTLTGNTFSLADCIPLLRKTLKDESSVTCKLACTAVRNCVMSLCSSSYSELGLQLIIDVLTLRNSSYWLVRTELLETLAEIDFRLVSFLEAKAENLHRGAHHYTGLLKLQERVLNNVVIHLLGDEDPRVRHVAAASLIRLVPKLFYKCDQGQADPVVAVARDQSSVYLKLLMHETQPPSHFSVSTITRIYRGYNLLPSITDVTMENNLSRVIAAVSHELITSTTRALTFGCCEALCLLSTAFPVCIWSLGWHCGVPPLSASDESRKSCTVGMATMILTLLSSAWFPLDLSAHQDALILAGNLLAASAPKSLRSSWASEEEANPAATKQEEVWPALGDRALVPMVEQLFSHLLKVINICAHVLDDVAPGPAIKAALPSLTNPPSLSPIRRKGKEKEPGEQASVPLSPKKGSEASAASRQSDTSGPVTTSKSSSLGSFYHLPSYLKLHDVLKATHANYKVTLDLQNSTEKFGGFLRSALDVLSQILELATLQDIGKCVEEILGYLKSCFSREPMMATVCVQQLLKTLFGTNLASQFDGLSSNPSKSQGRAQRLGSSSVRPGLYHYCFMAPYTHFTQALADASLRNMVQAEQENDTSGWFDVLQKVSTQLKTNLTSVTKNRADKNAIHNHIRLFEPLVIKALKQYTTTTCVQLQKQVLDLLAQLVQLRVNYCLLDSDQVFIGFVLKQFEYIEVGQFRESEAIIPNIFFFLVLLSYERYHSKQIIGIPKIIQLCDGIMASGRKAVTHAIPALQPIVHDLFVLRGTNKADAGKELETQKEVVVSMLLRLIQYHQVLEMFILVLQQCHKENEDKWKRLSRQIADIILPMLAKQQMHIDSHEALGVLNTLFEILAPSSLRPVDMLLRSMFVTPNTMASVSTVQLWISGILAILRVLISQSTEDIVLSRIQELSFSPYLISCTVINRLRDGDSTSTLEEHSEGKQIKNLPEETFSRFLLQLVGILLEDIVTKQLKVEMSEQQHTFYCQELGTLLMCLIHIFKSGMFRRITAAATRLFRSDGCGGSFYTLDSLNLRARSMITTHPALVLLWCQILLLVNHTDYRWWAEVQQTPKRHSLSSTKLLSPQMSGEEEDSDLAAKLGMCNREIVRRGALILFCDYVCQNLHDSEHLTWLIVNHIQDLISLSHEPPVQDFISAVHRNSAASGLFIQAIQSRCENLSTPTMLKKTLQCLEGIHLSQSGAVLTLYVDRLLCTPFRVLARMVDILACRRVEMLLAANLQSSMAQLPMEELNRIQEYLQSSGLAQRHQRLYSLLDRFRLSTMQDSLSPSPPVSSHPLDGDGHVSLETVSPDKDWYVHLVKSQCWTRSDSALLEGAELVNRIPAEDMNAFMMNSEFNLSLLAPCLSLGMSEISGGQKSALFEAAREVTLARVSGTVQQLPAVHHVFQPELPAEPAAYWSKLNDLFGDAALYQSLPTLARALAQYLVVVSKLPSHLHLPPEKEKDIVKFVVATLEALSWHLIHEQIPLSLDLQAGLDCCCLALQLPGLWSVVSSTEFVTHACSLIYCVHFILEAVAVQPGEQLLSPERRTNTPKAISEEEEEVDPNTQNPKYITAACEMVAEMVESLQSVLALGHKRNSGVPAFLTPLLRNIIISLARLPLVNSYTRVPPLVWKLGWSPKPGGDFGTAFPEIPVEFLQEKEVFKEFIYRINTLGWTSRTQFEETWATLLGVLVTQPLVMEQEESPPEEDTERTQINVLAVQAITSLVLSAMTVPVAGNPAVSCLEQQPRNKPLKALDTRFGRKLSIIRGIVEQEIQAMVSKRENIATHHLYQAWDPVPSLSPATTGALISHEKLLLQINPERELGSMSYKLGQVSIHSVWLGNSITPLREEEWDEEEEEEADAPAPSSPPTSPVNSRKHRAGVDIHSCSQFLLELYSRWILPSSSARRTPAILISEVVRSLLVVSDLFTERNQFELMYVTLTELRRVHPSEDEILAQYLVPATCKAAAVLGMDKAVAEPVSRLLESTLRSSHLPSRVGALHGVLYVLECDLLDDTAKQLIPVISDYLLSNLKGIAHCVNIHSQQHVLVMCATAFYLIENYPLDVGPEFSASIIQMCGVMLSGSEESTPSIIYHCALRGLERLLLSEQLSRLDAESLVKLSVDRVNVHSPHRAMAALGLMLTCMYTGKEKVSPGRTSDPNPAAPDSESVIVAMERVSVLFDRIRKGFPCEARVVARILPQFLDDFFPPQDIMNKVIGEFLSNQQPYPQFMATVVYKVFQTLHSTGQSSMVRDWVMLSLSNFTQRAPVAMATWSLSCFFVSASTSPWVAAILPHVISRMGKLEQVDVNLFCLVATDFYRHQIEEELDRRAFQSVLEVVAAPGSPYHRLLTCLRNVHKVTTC
Pf apPOL block: Pf-apPOL DNA polymerase inhibition; inhibition, % at 10 µM; AID 1794808; Recombinant Pf-apPOL, molecular beacon fluorescence, 1.5 h; 210,000 compounds, 0.25% hits
Numbers without * were called inactive. Compounds with a hit are over-represented: about 3.6% of the library has one in this group of screens. Rule as the data show it: active = inhibition above about 50%; inactive = the rest.

`CCOC(=O)c1cccc(NS(=O)(=O)c2ccc3[nH]c4c(c3c2)CCCC4)c1` gave mHTT-CaM PPI inh 94.7* and Pf apPOL block -2.9.
CCn1c(-c2cc(NC(C)=O)n[nH]2)cc2ccccc21 was read as mHTT-CaM PPI inh 10.7 and Pf apPOL block -1.7.
Cc1nc2c(ccc3nc(NC(=O)c4cc(-c5ccccc5)on4)sc32)s1 was read as mHTT-CaM PPI inh -0.5 and Pf apPOL block -3.4.
`CN1CCN(c2ccc3c(c2)Oc2ccccc2CN(Cc2cn(Cc4ccc(C(F)(F)F)cc4)nn2)S3(=O)=O)CC1` gave mHTT-CaM PPI inh 72.4* and Pf apPOL block -5.7.
Screening CCCCNC(=O)c1c(Cl)nc(Cl)c([N+](=O)[O-])c1Cl returned mHTT-CaM PPI inh 94.0* and Pf apPOL block -5.2.
`O=C1ON=C(CSc2ccccc2)C1=Cc1ccccc1` gave Pf apPOL block 61.3*.
`Cc1cc(C)c(C2=NC(c3ccccc3)(c3ccccc3)c3ccccc3N2)c(=O)[nH]1` gave mHTT-CaM PPI inh 32.0 and Pf apPOL block -7.6.
`COc1ccccc1N1CCN(C(=O)COc2cc(C)c(Br)c(C)c2)CC1` gave mHTT-CaM PPI inh 56.0* and Pf apPOL block -4.6.
For COc1cc(NC(=O)CCc2sc(C)nc2-c2cccs2)c(OC)cc1Cl the results were mHTT-CaM PPI inh 20.0 and Pf apPOL block -4.1.
`CCC(CO)NCC(O)Cn1c2ccccc2c2ccccc21` (stereo not drawn) gave mHTT-CaM PPI inh -3.0 and Pf apPOL block -3.1.
COc1ccc(Cl)cc1NC(=O)c1c(NCc2ccncc2)sc2c1CCCC2 was read as mHTT-CaM PPI inh 79.0* and Pf apPOL block -20.1.
`CCSc1ccccc1C(=O)Nc1cccc2ccc(OC)nc12` gave mHTT-CaM PPI inh -51.5 and Pf apPOL block -3.9.
`O=C(Nc1ccc2nsnc2c1)NC1CC1` gave mHTT-CaM PPI inh -0.5 and Pf apPOL block -3.3.
Screening O=C(CC1CCCC1)N1CCC(O)(c2ccccc2)C(N2CCCC2)C1 (stereo not drawn) returned mHTT-CaM PPI inh 76.9* and Pf apPOL block 0.7.
Screening N#Cc1c(NC(=O)c2cc3ncc(Br)cn3n2)sc2c1CCCC2 returned mHTT-CaM PPI inh -5.3 and Pf apPOL block -0.8.
Screening COC(=O)c1cccc(NC(=O)C23CC4CC(C)(CC(C)(C4)C2)C3)c1 returned mHTT-CaM PPI inh -24.3 and Pf apPOL block -1.4.
O=C(Nc1ccc(Cl)cc1)/C(=C1\Nc2ccc([N+](=O)[O-])cc2N1)[N+](=O)[O-] was read as mHTT-CaM PPI inh 5.0 and Pf apPOL block 0.8.
COc1ccc(C(=O)N2CCCC2COc2ccc(C(=O)N3CCOCC3)cc2)cc1 (stereo not drawn) was read as mHTT-CaM PPI inh 4.7 and Pf apPOL block 2.9.
CCN1CCC2(CC1)N=C(c1cc(Cl)ccc1O)CC(c1ccc(OC)cc1)N2 (stereo not drawn) was read as mHTT-CaM PPI inh 100.3* and Pf apPOL block -3.1.
O=C1OC(c2ccccc2Cl)=N/C1=C/c1ccc(C(F)(F)F)cc1 was read as mHTT-CaM PPI inh 19.0 and Pf apPOL block -1.7.
For COc1ccccc1NC(=O)C1=C(C)Nc2nc3ccccc3n2C1c1cccc([N+](=O)[O-])c1 (stereo not drawn) the results were mHTT-CaM PPI inh 1.0 and Pf apPOL block -9.6.
`CCc1ccc(C2=C/C(=C/c3ccc(C)c(OC)c3)C(=O)O2)cc1` gave mHTT-CaM PPI inh -3.0 and Pf apPOL block 10.3.
Screening COc1ccccc1/C=C/C(=O)c1ccc(NC(=O)c2ccco2)cc1 returned mHTT-CaM PPI inh 14.5 and Pf apPOL block -2.7.
Screening Cn1nc(COc2ccc(F)cc2)c2c1CCN(C(=O)Nc1cccc(C(F)(F)F)c1)C2 returned mHTT-CaM PPI inh 59.3* and Pf apPOL block -2.8.
`Cc1nc(Cn2cccc2C(=O)Nc2ccccc2C)no1` gave mHTT-CaM PPI inh -5.5 and Pf apPOL block -3.1.
`CC(=O)c1cccc(Nc2nc(-c3ccccc3)cs2)c1` gave mHTT-CaM PPI inh 22.1 and Pf apPOL block -3.1.
O=C(CCC(=O)N1CCN(Cc2csc(-c3ccccc3)n2)CC1)c1ccccc1 was read as mHTT-CaM PPI inh 19.6 and Pf apPOL block -9.4.
Screening O=C(NCc1ccco1)C(=O)Nc1ccc2c(c1)OCO2 returned mHTT-CaM PPI inh 0.3 and Pf apPOL block -2.2.
Screening O=Cc1cc(Br)c(Sc2ccc(Cl)cc2)o1 returned mHTT-CaM PPI inh 60.7* and Pf apPOL block -5.8.
For Cc1cc(C)c2c(c1)[nH]c1nnc(SCC(=O)NCc3ccccc3)nc12 the results were mHTT-CaM PPI inh 8.0 and Pf apPOL block -4.2.
